Measurements: the supplement of paper PMC6279402
Where a name gives a salt, the structure may show the parent alone. ± gives the standard deviation of the averaged measurements.

Test system: A549
Assay: relative viability (normalised to negative control = 1, bortezomib = 0) (fraction); higher = less cytotoxic
Settings: inflammatory serum-free RHB-A with cytokines + LPS, 5 d + 24 h CellTiter-Blue
Method: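 A549 KRAS-mutant NSCLC cells, pre-treated 5 µM GSK126 or vehicle (DMSO), were seeded at 250 cells/well in 384-well plates in serum-free RHB-A medium with inflammatory cytokines/LPS and treated with Selleck kinase inhibitor and NCI oncology compounds at 30 or 300 nM in triplicate, refreshed at 48 h. Viability was read by CellTiter-Blue after 5 d plus 24 h and normalised per plate with cellHTS2 (mean of bortezomib positive control = 0, mean of negative control = 1).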

[1] = compound 30 nM, GSK126 pretreatment: 5 uM GSK126
[2] = compound 30 nM, GSK126 pretreatment: none (vehicle)
[3] = compound 300 nM, GSK126 pretreatment: 5 uM GSK126
[4] = compound 300 nM, GSK126 pretreatment: none (vehicle)

Row | SMILES | relative viability [1] | relative viability [2] | relative viability [3] | relative viability [4]
1 | C[S+]([O-])c1ccc(-c2nc(-c3ccc(F)cc3)c(-c3ccncc3)[nH]2)cc1 (stereo not given) | 1.03 ± 0.22 | 0.902 ± 0.11 | 1.3 ± 0.14 | 1.14 ± 0.13
2 | CCN1CCN(Cc2ccc(-c3cc4c(N[C@H](C)c5ccccc5)ncnc4[nH]3)cc2)CC1 | 0.695 ± 0.092 | 0.693 ± 0.028 | 0.446 ± 0.042 | 0.414 ± 0.068
3 | O=C(NOCC(O)CO)c1cc(Br)c(F)c(F)c1Nc1ccc(I)cc1F (stereo not given) | 0.407 ± 0.025 | 0.492 ± 0.087 | 0.193 ± 0.019 | 0.276 ± 0.0045
4 | CN1CC[C@H](c2c(O)cc(O)c3c(=O)cc(-c4ccccc4Cl)oc23)[C@H](O)C1 [Flavopiridol hydrochloride] | 0.774 ± 0.011 | 0.785 ± 0.025 | 0.00358 ± 0.0037 | 0.00865 ± 0.0022
5 | COc1cc2c(Oc3ccc(NC(=O)C4(C(=O)Nc5ccc(F)cc5)CC4)cc3F)ccnc2cc1OCCCN1CCOCC1 | 0.797 ± 0.081 | 0.789 ± 0.037 | 0.57 ± 0.1 | 0.573 ± 0.074
6 | C#Cc1cccc(Nc2ncnc3cc(OCCOC)c(OCCO)cc23)c1 [OSI-420 (Desmethyl Erlotinib)] | 0.944 ± 0.086 | 0.91 ± 0.05 | 0.477 ± 0.047 | 0.505 ± 0.019
7 | O=c1[nH]cc(F)c(=O)[nH]1 [5-Fluorouracil; Fluorouracil] | 0.96 ± 0.07 | 0.911 ± 0.063 | 0.865 ± 0.13 | 0.924 ± 0.026
8 | O=C(CCBr)N1CCN(C(=O)CCBr)CC1 [Pipobroman] | 0.735 ± 0.045 | 0.705 ± 0.026 | 0.725 ± 0.096 | 0.822 ± 0.12
9 | CC(C)n1nc(-c2cc3cc(O)ccc3[nH]2)c2c(N)ncnc21 | 0.686 ± 0.035 | 0.751 ± 0.032 | 0.37 ± 0.014 | 0.431 ± 0.043
10 | C/C=C1\NC(=O)[C@H]2CSSCC/C=C/[C@H](CC(=O)N[C@H](C(C)C)C(=O)N2)OC(=O)[C@H](C(C)C)NC1=O [Depsipeptide] | 0.00208 ± 0.0052 | 0.00595 ± 0.0056 | -0.0034 ± 0.0005 | -0.00514 ± 0.00076
